About 79,000 compounds went through this panel and 15% of them were active in at least one assay; those are over-represented in the sample as a whole. A number with no mark means an inactive call. Activity calls are given as the source filed them. No stated cut-off is given here; in the data, active means growth inhibition above about 70%; inactive means the rest.
assay: NCI Yeast Anticancer Drug Screen. Data for the cln2 rad14 strain (AID 165);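 further: 0% = growth equal to vehicle treated cultures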; details: S. cerevisiae cln2 rad14 strain, at 50.0 µM, hits give high values
In short: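 Each compound was tested on cln2 rad14 yeast. Inhibition of growth was calculated against vehicle-exposed controls.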

SMILES	growth inhibition
COC(=O)Cc1onc(-c2ccccc2)c1[N+](=O)[O-]	19.9%
CCOC(=O)c1ccc2c(c1)Cc1c-2cc(Br)c(N)c1Br	9.15%
O=C(CCl)OCC(CCl)OC(=O)CCl (stereo not given)	-15.2%
Nc1nc(CCl)nc(N2CCOCC2)n1	20.4%
CC(C)(C)C(=O)CN	-71%
COc1ccc2c(=O)c(-c3ccc(OC)c(OC)c3)c(C)oc2c1	7.5%
COc1ccc(C(=O)OCc2ccccc2CN2CCCCC2)cc1	-16.3%
BrCC(Br)c1ccc(C(Br)CBr)cc1 (stereo not given)	14.7%
CC(=O)C(C)CCOC1(C)OCCC1C (stereo not given)	-22.2%
O=C(O)C1CCC(C(=O)O)CC1.[NH-]C1CCCCC1[NH-].[Pt+2] (stereo not given)	6.9%
OCC#C[C@@H]1CC[C@H]1C#CCO	2.3%
NC1=NS(=O)(=O)Nc2nc(-c3ccc(Cl)cc3)c(-c3ccc(Cl)cc3)nc21	3.45%
Clc1cc(Cl)nc(Cl)n1	21.1%
C[C@@]12CCC3C1C=C1C(=O)c4cc(O)ccc4C(=O)[C@]1(O2)[C@@]3(C)C=O	51.1%
COC(=O)/C(C#N)=C/c1cccnc1	-61.1%
O=[N+]([O-])c1cc(Cl)ccc1Nc1ccccc1	4.65%
O=C1C2=C(OCCO2)C(=O)C2=C1OCO2	7.55%
c1ccc(CN(CCNc2ccccc2)c2ccccc2)cc1	5.1%
CCOC(=O)/C(=C\c1ccccc1)c1nc2ccccc2[nH]1	-15.5%
NCCC(=O)OC1CCCc2c(O)c3c(c(O)c21)C(=O)c1ccccc1C3=O (stereo not given)	98.9% (active)

SMILES	growth inhibition
CC(CO)(CO)CN1CCCCC1	-36.5%
Nc1cc(C(F)(F)F)ccc1[N+](=O)[O-]	-7.25%
O=C(O)c1ccc(F)c([N+](=O)[O-])c1	-22.6%
O=C(NCCCl)NCc1cccc2c1CCCC2	-26.4%
O=[N+]([O-])[C@@H]1C[C@@H]2C=C[C@H]1CC2	-1.3%
O=C(Nn1c(-c2ccccc2)nc2ccccc2c1=O)c1cccc([N+](=O)[O-])c1	5.5%
CN1C(=O)C(C)(O)Sc2ccccc21 (stereo not given)	-17.9%
COc1ccc2ccccc2c1C1OC(=O)c2ccccc21 (stereo not given)	33.4%
CCCCCCCCCCCCS(=O)(=O)CCC(=O)c1ccco1	9.3%
COc1ccc(C)cc1S(=O)(=O)c1c(Cl)cccc1[N+](=O)[O-]	-20.5%
CSc1ccc(NC(=S)NN(C)C)cc1	9.35%
CCCCNc1nc(Cl)nc(C(F)(F)F)c1N	-29.8%
Cc1nc2ccccc2c(=O)n1NC(=S)Nc1cccc(Cl)c1	-12.8%
CC1=CCC(C(C)(C)NC(=O)c2ccccc2)C/C1=N/O (stereo not given)	-49.2%
CC1(C)C(c2ccccc2)=NN(O)c2ccccc21	15.4%
Cc1nccnc1N1CCCCC1	15.9%
COc1ccccc1NC(=O)CC(=O)N1N=C(C)C(N=Nc2ccc(S(N)(=O)=O)cc2)C1=O (stereo not given)	12.8%
NC(=O)SCC(N)C(=O)O (stereo not given)	3.55%
COC(=O)[C@]1(C)CCC[C@]2(C)c3cc(Br)c(C(C)C)cc3CC[C@H]12	-44.5%
COc1cc(OC)c2c(=O)cc(-c3ccc(OC)c(OC)c3OC)oc2c1	-2.3%

assay: NCI Yeast Anticancer Drug Screen. Data for the bub3 strain (AID 167); details: S. cerevisiae bub3 mutant strain, at 50.0 µM, hits give high values
In short: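 Compounds were applied to a genetically altered yeast strain carrying a cell-cycle control defect. Growth inhibition was scored against vehicle-treated controls.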

SMILES	growth inhibition
COC(=O)Cc1onc(-c2ccccc2)c1[N+](=O)[O-]	28.9%
CCOC(=O)c1ccc2c(c1)Cc1c-2cc(Br)c(N)c1Br	18.4%
O=C(CCl)OCC(CCl)OC(=O)CCl (stereo not given)	41.6%
Nc1nc(CCl)nc(N2CCOCC2)n1	19.4%
CC(C)(C)C(=O)CN	11%
COc1ccc2c(=O)c(-c3ccc(OC)c(OC)c3)c(C)oc2c1	-31.4%
COc1ccc(C(=O)OCc2ccccc2CN2CCCCC2)cc1	-14.2%
BrCC(Br)c1ccc(C(Br)CBr)cc1 (stereo not given)	1.5%
CC(=O)C(C)CCOC1(C)OCCC1C (stereo not given)	-36.4%
O=C(O)C1CCC(C(=O)O)CC1.[NH-]C1CCCCC1[NH-].[Pt+2] (stereo not given)	-19.9%
OCC#C[C@@H]1CC[C@H]1C#CCO	2.6%
NC1=NS(=O)(=O)Nc2nc(-c3ccc(Cl)cc3)c(-c3ccc(Cl)cc3)nc21	-22%
Clc1cc(Cl)nc(Cl)n1	4.6%
C[C@@]12CCC3C1C=C1C(=O)c4cc(O)ccc4C(=O)[C@]1(O2)[C@@]3(C)C=O	76.3% (active)
COC(=O)/C(C#N)=C/c1cccnc1	-5.45%
O=[N+]([O-])c1cc(Cl)ccc1Nc1ccccc1	24.8%
O=C1C2=C(OCCO2)C(=O)C2=C1OCO2	12.2%
c1ccc(CN(CCNc2ccccc2)c2ccccc2)cc1	50.6%
CCOC(=O)/C(=C\c1ccccc1)c1nc2ccccc2[nH]1	-14.7%
NCCC(=O)OC1CCCc2c(O)c3c(c(O)c21)C(=O)c1ccccc1C3=O (stereo not given)	98.8% (active)

SMILES	growth inhibition
CC(CO)(CO)CN1CCCCC1	-12.4%
Nc1cc(C(F)(F)F)ccc1[N+](=O)[O-]	8.85%
O=C(O)c1ccc(F)c([N+](=O)[O-])c1	-11.6%
O=C(NCCCl)NCc1cccc2c1CCCC2	-3.1%
O=[N+]([O-])[C@@H]1C[C@@H]2C=C[C@H]1CC2	0.3%
O=C(Nn1c(-c2ccccc2)nc2ccccc2c1=O)c1cccc([N+](=O)[O-])c1	23.8%
CN1C(=O)C(C)(O)Sc2ccccc21 (stereo not given)	-9.2%
COc1ccc2ccccc2c1C1OC(=O)c2ccccc21 (stereo not given)	25.2%
CCCCCCCCCCCCS(=O)(=O)CCC(=O)c1ccco1	6.55%
COc1ccc(C)cc1S(=O)(=O)c1c(Cl)cccc1[N+](=O)[O-]	-1.3%
CSc1ccc(NC(=S)NN(C)C)cc1	1.4%
CCCCNc1nc(Cl)nc(C(F)(F)F)c1N	1.4%
Cc1nc2ccccc2c(=O)n1NC(=S)Nc1cccc(Cl)c1	-8.2%
CC1=CCC(C(C)(C)NC(=O)c2ccccc2)C/C1=N/O (stereo not given)	-43.7%
CC1(C)C(c2ccccc2)=NN(O)c2ccccc21	-4.5%
Cc1nccnc1N1CCCCC1	1.9%
COc1ccccc1NC(=O)CC(=O)N1N=C(C)C(N=Nc2ccc(S(N)(=O)=O)cc2)C1=O (stereo not given)	11%
NC(=O)SCC(N)C(=O)O (stereo not given)	4.95%
COC(=O)[C@]1(C)CCC[C@]2(C)c3cc(Br)c(C(C)C)cc3CC[C@H]12	-4.55%
COc1cc(OC)c2c(=O)cc(-c3ccc(OC)c(OC)c3OC)oc2c1	-18.4%

From PubChem BioAssay (NCI)
